Consider 20 compounds from PubChem BioAssay (EPA / NIEHS).

SMILES strings stand for the structures. Active and inactive are the calls of the source. Rule for the calls: active = hit-call score of the fitted dose curve at least 0.9, where 1 is the maximum; inactive = score below 0.9.

Settings in all cases: mRNA level, 48 h; actives raise or lower the signal
Read-out in assay [1]: Tumor necrosis factor receptor superfamily member 6 (Homo sapiens) (UniProt P25445)
Put plainly: LTEA_HepaRG_FAS: Life Technologies and Expression Analysis (LTEA) Assay for Fas cell surface death receptor (FAS) using HepaRG (AID 2283447). The essentials:
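FAS transcript level was measured by TaqMan qRT-PCR against three housekeeping genes after 48 h chemical exposure. Cells were HepaRG, 0.5% DMSO vehicle, with a top concentration of 100 uM and half-log dilutions over eight points, in duplicate.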

Read-out in assay [2]: Fatty acid synthase (Homo sapiens) (UniProt P49327)
Put plainly: LTEA_HepaRG_FASN: Life Technologies and Expression Analysis (LTEA) Assay for Fatty Acid Synthase (FASN) using HepaRG (AID 2283448).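 For AC50: differentiated human HepaRG liver cells in serum-free induction medium.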 The essentials:
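Transcript-level assay: HepaRG liver cells are treated for 48 h across an eight-point range topping at 100 uM, and FASN mRNA, normalized to three housekeeping genes, is compared with DMSO controls in both directions.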

Read-out in assay [3]: Cyclin D2 (CCND2), CCND2 (gene 894)
Put plainly: LTEA_HepaRG_CCND2: Life Technologies and Expression Analysis (LTEA) Assay for Cyclin D2 (CCND2) using HepaRG (AID 2283449). In outline:
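Read-out is CCND2 mRNA level measured by qRT-PCR in human HepaRG liver cells and normalised to three housekeeping genes. Chemicals were applied for 48 h at up to 100 uM, with gain or loss fitted relative to 0.5% DMSO.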

Read-out in assay [4]: Cyclin Dependent Kinase Inhibitor 1A (CDKN1A), CDKN1A (gene 1026)
The assay is described as follows: LTEA_HepaRG_CDKN1A: Life Technologies and Expression Analysis (LTEA) Assay for Cyclin Dependent Kinase Inhibitor 1A (CDKN1A) using HepaRG (AID 2283450). The essentials: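 Cryopreserved HepaRG cells were plated and cultured 48 h, then switched to serum-free induction medium. Chemicals (eight half-log concentrations, top 100 uM, 0.5% DMSO) were applied for 48 h. Lysates underwent qRT-PCR for CDKN1A with housekeeping normalization.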

Read-out in assay [5]: Cyclin D1 (CCND1), CCND1 (gene 595)
The assay is described as follows: LTEA_HepaRG_CCND1: Life Technologies and Expression Analysis (LTEA) Assay for Cyclin D1 (CCND1) using HepaRG (AID 2283451).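 For AC50: differentiated human HepaRG liver cells in serum-free induction medium; TaqMan qRT-PCR transcript level normalised to ACTB GAPDH and POLR2A housekeeping genes.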 In outline:
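Human liver HepaRG line; 48 h dosing, 8 conc. ≤100 uM, 0.5% DMSO; TaqMan qRT-PCR mRNA, 3 housekeeping genes; bidirectional curve fit vs DMSO.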

Read-out in assay [6]: catalase (CAT), CAT (gene 847)
The assay is described as follows: LTEA_HepaRG_CAT: Life Technologies and Expression Analysis (LTEA) Assay for catalase (CAT) using HepaRG (AID 2283452).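 For AC50: TaqMan qRT-PCR signal normalized to ACTB GAPDH and POLR2A housekeeping genes.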 The essentials:
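Expression of CAT was quantified by TaqMan qRT-PCR with ACTB/GAPDH/POLR2A normalization after 48 h chemical exposure of HepaRG. Eight-point half-log series, top 100 uM, in 0.5% DMSO; gain or loss fitted against vehicle.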

Read-out in assay [7]: flavin-containing dimethylaniline monooxygenases 3 (FMO3), FMO3 (gene 2328)
Put plainly: LTEA_HepaRG_FMO3: Life Technologies and Expression Analysis (LTEA) Assay for flavin-containing dimethylaniline monooxygenases 3 (FMO3) using HepaRG (AID 2283453).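 For AC50: differentiated human HepaRG liver cells in serum-free induction medium; FMO3 transcript by TaqMan qRT-PCR normalized to ACTB GAPDH and POLR2A.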 The essentials: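 HepaRG, 48 h exposure, 8-pt half-log series from 100 uM, 0.5% DMSO vehicle, duplicates; FMO3 transcript by Fluidigm TaqMan qRT-PCR, housekeeping-normalized; gain/loss fit vs DMSO.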

Read-out in assay [8]: Cytochrome P450 (CYP1A1), CYP1A1 (gene 1543)
Put plainly: LTEA_HepaRG_CYP1A1: Life Technologies and Expression Analysis (LTEA) Assay for Cytochrome P450 (CYP1A1) using HepaRG (AID 2283454). The essentials: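 Induction of CYP1A1 mRNA in a human hepatic cell line was measured 48 h after dosing, with 1 mM phenobarbital as induction positive control and 0.5% DMSO vehicle as baseline for bidirectional curve fitting.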

Read-out in assay [9]: Forkhead box O1 (FOXO1), FOXO1 (gene 2308)
Put plainly: LTEA_HepaRG_FOXO1: Life Technologies and Expression Analysis (LTEA) Assay for Forkhead box O1 (FOXO1) using HepaRG (AID 2283456). The essentials: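 Readout is FOXO1 transcript level by multiplexed qRT-PCR against three housekeeping genes, curve-fitted in both directions relative to 0.5% DMSO vehicle. Human HepaRG cultures received chemicals for 48 h, up to 100 uM in half-log steps.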

Read-out in assay [10]: CFLAR gene, CFLAR (gene 8837)
The assay is described as follows: LTEA_HepaRG_CFLAR: Life Technologies and Expression Analysis (LTEA) Assay for CFLAR gene using HepaRG (AID 2283455). In outline: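 HepaRG, 48 h exposure, 8-pt conc-response (100 uM top, half-log), 0.5% DMSO vehicle, duplicates. CFLAR expression by qRT-PCR; ACTB/GAPDH/POLR2A normalization; gain or loss fit vs DMSO baseline.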

Fatty acid synthase (Homo sapiens), sequence (P49327 whole entry, looked up): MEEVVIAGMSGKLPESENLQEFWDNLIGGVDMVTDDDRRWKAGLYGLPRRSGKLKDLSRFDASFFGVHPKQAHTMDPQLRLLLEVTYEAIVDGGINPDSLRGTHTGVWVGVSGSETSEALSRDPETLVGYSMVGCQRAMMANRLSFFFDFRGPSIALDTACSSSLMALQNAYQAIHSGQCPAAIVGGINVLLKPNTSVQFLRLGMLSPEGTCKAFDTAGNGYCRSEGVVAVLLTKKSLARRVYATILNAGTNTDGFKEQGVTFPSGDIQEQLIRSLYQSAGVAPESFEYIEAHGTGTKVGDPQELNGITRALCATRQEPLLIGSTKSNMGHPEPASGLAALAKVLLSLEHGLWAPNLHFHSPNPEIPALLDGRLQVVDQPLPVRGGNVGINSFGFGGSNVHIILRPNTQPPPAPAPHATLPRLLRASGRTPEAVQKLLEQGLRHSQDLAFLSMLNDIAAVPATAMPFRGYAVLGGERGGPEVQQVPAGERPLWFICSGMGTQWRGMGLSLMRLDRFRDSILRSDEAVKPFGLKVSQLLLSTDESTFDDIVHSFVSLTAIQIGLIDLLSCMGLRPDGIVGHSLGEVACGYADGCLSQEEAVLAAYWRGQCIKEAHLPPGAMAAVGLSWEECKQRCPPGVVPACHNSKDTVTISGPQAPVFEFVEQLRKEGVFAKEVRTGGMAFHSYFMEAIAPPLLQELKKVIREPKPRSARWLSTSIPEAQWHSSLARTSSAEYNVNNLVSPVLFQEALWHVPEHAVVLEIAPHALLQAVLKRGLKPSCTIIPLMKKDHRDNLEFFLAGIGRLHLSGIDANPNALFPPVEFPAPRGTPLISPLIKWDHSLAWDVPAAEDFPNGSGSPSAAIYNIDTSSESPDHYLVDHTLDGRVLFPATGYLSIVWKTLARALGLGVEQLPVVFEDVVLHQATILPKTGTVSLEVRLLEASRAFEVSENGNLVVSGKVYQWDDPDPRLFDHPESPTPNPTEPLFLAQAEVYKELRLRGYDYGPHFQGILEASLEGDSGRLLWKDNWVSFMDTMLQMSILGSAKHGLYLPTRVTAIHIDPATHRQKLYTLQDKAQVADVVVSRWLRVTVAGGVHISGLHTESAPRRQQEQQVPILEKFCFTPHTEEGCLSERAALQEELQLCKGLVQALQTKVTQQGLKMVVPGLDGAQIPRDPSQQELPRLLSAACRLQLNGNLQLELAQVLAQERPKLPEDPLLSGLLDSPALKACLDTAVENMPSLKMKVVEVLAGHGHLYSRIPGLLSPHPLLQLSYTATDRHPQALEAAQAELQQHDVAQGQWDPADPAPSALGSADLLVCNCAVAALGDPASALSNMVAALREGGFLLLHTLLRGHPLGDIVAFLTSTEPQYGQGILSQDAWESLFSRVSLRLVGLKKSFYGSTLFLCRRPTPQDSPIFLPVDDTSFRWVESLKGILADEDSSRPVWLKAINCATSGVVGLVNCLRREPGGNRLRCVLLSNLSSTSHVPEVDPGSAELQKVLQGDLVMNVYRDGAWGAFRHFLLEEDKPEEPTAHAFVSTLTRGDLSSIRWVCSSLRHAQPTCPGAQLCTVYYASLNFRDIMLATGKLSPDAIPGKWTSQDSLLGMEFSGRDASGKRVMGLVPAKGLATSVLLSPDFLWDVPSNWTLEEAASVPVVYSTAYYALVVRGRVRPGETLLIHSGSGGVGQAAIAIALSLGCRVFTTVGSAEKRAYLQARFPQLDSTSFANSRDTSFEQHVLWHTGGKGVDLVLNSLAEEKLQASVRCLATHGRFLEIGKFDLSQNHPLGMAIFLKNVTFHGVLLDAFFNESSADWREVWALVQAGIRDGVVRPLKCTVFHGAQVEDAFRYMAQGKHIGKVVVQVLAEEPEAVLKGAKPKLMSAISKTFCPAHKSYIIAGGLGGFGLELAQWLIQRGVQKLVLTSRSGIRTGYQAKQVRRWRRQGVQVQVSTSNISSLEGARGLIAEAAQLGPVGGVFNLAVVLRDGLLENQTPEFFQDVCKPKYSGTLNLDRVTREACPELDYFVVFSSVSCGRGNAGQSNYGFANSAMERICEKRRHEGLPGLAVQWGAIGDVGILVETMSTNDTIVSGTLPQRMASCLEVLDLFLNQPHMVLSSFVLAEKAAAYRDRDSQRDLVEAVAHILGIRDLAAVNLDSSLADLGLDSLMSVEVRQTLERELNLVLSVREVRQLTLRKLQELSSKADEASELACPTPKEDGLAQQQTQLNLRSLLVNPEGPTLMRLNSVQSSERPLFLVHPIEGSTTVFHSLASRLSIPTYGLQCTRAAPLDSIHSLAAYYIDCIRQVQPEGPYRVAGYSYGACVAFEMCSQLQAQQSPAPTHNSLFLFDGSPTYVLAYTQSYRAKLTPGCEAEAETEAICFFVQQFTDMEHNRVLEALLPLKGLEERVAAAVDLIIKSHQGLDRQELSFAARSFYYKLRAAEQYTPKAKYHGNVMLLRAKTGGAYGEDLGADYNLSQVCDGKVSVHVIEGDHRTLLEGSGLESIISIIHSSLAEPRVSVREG

Broadly, the AC50 is the midpoint of the concentration-response curve, whichever way the signal moves. For `NC(=Nc1ccccc1)Nc1ccccc1`, the compound was called inactive in [1], in assay [2], in assay [3], in assay [4], in assay [5] and in assay [6]. Moreover, the compound was classed as inactive in [7] and in [9]. For the same compound, the concentration at half-maximal activity (AC50) in assay [8] is 50 µM (active).
With `CC(C)(C)c1ccccc1`, the outcome in assay [1], in assay [2], in [3], in [4], in assay [5] and in [6] was inactive. For the same compound, the result in assay [7] and in assay [9] was inactive. Also, the AC50 in assay [8] is 50 µM (active).
`OCC(CO)n1cnc(-c2ccc(F)cc2)c1-c1ccnc(Oc2ccccc2)n1`: the outcome in [1], in assay [2], in assay [3], in [4], in [6] and in assay [7] was inactive. In addition, the result in assay [9] was inactive. Also, the AC50 in assay [5] is 20.1 µM (active); in assay [8], 50 µM (active).
In the case of `CCN(CC)CCOc1ccc(C(=C(Cl)c2ccccc2)c2ccccc2)cc1`, the compound was classed as inactive in assay [1], in [2], in [3], in [4], in assay [5] and in [8]. For the same compound, the compound was classed as inactive in [9]. Moreover, the AC50 in assay [6] was 42 µM (active); in assay [7], 22 µM (active).
As for `CCCCCCCC(=O)OC`, the compound was called inactive in [1], in assay [2], in [3], in assay [4], in [5] and in assay [6]. Also, the result in [8], in assay [10] and in assay [9] was inactive. The AC50 in assay [7] is 12.1 µM (active).
`CCCCCCC(CCCCCCCCCCC(=O)OCC(COC(C)=O)OC(C)=O)OC(C)=O` (stereo unspecified): the call in assay [1], in [2], in [3], in [4], in assay [5] and in assay [6] was inactive. Further, the call in assay [7], in assay [8], in assay [10] and in [9] was inactive.
Consider `CCCCC(CC)COC(=O)CCCCCCCC(=O)OCC(CC)CCCC` (stereo unspecified), for which the result in [1], in [2], in assay [3], in assay [4], in [5] and in assay [6] was inactive. Further, the outcome in [7] and in assay [9] was inactive. Besides, the AC50 in [8] is 50 µM (active).
Turning to `CCCCOC(=O)CCCCC(=O)OCCCC`, the call in assay [1], in assay [2], in assay [3], in assay [4], in assay [5] and in assay [6] was inactive. The call in [7] and in [9] was inactive. The concentration at half-maximal activity (AC50) in [8] was 50 µM (active).
Consider `CC(COCC(C)OC(=O)c1ccccc1)OC(=O)c1ccccc1` (stereo unspecified), for which the result in assay [1], in assay [2], in [3], in assay [4], in assay [5] and in [6] was inactive. In addition, the call in assay [7], in assay [10] and in assay [9] was inactive. Moreover, the AC50 in assay [8] is 87.6 µM (active).
As for `O=C1NC(=O)C(c2ccccc2)(c2ccccc2)N1`, the compound was classed as inactive in assay [1], in [2], in assay [3], in [4], in assay [5] and in [6]. In addition, the compound was called inactive in assay [7], in assay [10] and in [9]. Besides, the AC50 in [8] was 65.1 µM (active).
Consider `CN(C)C(=O)NC1(c2ccccc2)CCN(CCC[C@]2(c3ccc(Cl)c(Cl)c3)CCCN(C(=O)c3ccccc3)C2)CC1`, for which the result in assay [1], in assay [3], in assay [8] and in assay [10] was inactive. Also, the AC50 in assay [2] was 16.5 µM (active); in assay [4], 18.4 µM (active); in [5], 22.7 µM (active); in assay [6], 18.8 µM (active); in [7], 18.8 µM (active); in assay [9] it was 18.7 µM (active).
Turning to `C#CC(O)C(CC)CCCC` (stereo unspecified), the result in [1], in assay [2], in [3], in [4], in assay [5] and in assay [6] was inactive. The result in assay [7], in assay [10] and in [9] was inactive. Also, the AC50 in assay [8] is 73.1 µM (active).
`O=C(O)c1[nH]n(-c2ccc(S(=O)(=O)O)cc2)c(=O)c1N=Nc1ccc(S(=O)(=O)O)cc1`: the compound was called inactive in assay [1], in assay [2], in assay [3], in assay [4], in assay [5] and in assay [6]. The call in assay [7], in [10] and in assay [9] was inactive. Moreover, in [8], the AC50 is 33 µM (active).
With `O=Cc1ccccc1C=O`, the result in assay [1], in assay [2], in assay [3], in assay [4], in assay [5] and in [6] was inactive. For the same compound, the result in assay [7] and in assay [9] was inactive. Besides, the AC50 in assay [8] was 18.5 µM (active).
Take `CC1=C(C)S(=O)(=O)CCS1(=O)=O`: the AC50 in [1] was 76.8 µM (active); in [2], 81.6 µM (active); in assay [4], 85.4 µM (active); in assay [7], 90.9 µM (active); in assay [8], 50 µM (active). Also, the call in assay [3], in assay [5], in assay [6], in assay [10] and in assay [9] was inactive.
As to `CCCC(=O)O`, the call in assay [1], in assay [2], in assay [3], in assay [4], in [5] and in assay [6] was inactive. The outcome in [7], in [8], in assay [10] and in [9] was inactive.
With `O=C(Oc1ccccc1)c1cccc(C(=O)Oc2ccccc2)c1`, the compound was called inactive in [1], in assay [2], in [3], in assay [4], in [5] and in assay [6]. Also, the call in assay [7], in assay [10] and in [9] was inactive. Moreover, the AC50 in [8] was 67.7 µM (active).
For `c1ccc2occc2c1`, the compound was classed as inactive in assay [1], in assay [2], in assay [3], in assay [4], in [5] and in assay [6]. Moreover, the outcome in assay [7], in [8] and in assay [9] was inactive.
For `CC(C)c1cccc(C(C)C)c1`, the result in assay [1], in assay [2], in assay [3], in assay [4], in [5] and in assay [6] was inactive. Also, the compound was classed as inactive in assay [7], in assay [10] and in [9]. Moreover, in assay [8], the AC50 was 66.1 µM (active).
As to `COc1ccc(OC(F)(F)F)cc1CN[C@H]1CCCN[C@H]1c1ccccc1`, the compound was classed as inactive in assay [1] and in assay [3]. Moreover, the AC50 is 83.9 µM (active) in assay [2]; 89.6 µM (active) in assay [4]; 87.1 µM (active) in [5]; 71.6 µM (active) in assay [6]; 72.7 µM (active) in [7]; 12.6 µM (active) in assay [8]. Besides, the AC50 in assay [9] is 93.8 µM (active).
